This is an account of results in PubChem BioAssay (Tox21).

SMILES strings stand for the structures. Inconclusive results are not listed. A number with no mark means an inactive call. Calls of active or inactive are those of the source. Unless noted, the call rests on the fitted dose curve; in most records, active means well fitted curve in the direction sought with a large enough effect in the repeat runs; inconclusive means weak or mixed curves; inactive means no such curve, though single readings can be large; an effect the other way counts as inactive or inconclusive.

Assay [1] in a line: qHTS assay to identify small molecule phospholipidosis (PLD) inducers (AID 1259344; active means well fitted curve in the direction sought with a large enough effect; an effect the other way counts as inactive or inconclusive). An outline of the steps:
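Quantitative HTS in HepG2: compound plus LipidTOX Red dye for 24 h, paraformaldehyde fixation with Hoechst 33342, widefield high-content imaging; amiodarone as positive and DMSO as negative control.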
On the technique in general: qHTS replaces the single test concentration by a dilution series.

Assay [2] in a line: qHTS assay to identify aromatase inhibitors - cell viability counter screen (AID 743084).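 Further: cells stimulated with testosterone during compound exposure; nearly all actives have a fitted effect of over 55% in size.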 Further: potency means the concentration at half of the fitted maximal effect.
The target in assay [3] is Aryl hydrocarbon receptor (Homo sapiens) (UniProt P35869). Kind of assay: qHTS assay to identify small molecule that activate the aryl hydrocarbon receptor (AhR) signaling pathway (AID 743085). Further: nearly all actives have a fitted effect of over 15% in size. Further: potency means the concentration at half of the fitted maximal effect.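 On activation: HG2L7.5c1 human HepG2 liver cells with stably integrated DRE-driven firefly reporter; series mostly up to about 70 µM.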 The method in brief: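 Reporter assay in engineered HepG2 line HG2L7.5c1, whose plasmid carries twenty dioxin responsive elements upstream of firefly luciferase. Treatment lasted 24 h at 37C; ONE-Glo luminescence gauged induction.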

A short description of assay [4]: qHTS assay to identify small molecule that activate the aryl hydrocarbon receptor (AhR) signaling pathway - cell viability counter screen (AID 743086). Further: nearly all actives have a fitted effect of over 45% in size. Further: potency means the concentration at half of the fitted maximal effect. The method in brief:
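HepG2-AhR-luc (HG2L7.5c1) cells, 4000/well, treated 24 h at 37 C with compound; viability measured as CellTiter-Fluor fluorescence after 30 min in the same wells as the luciferase read.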

Assay [5] addresses Nuclear receptor subfamily 1 group I member 2 (Rattus norvegicus) (UniProt Q9R1A7). The experiment in a line: Rat pregnane X receptor (rPXR) activation by small molecules, qHTS assay (AID 1346983). Further: nearly all actives have a fitted effect of over 20% in size. Further: potency means the concentration at half of the fitted maximal effect. To be noted: rPXR luciferase reporter cells, One-Glo luminescence, 24 h; max activation: stronger effect = higher value. The method in brief: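 Cell-based rPXR activation assay: rPXR cells, 2,000 per well, rested 5hr at 37 C, then exposed to compounds in DMSO for 24 hr at 37 C. Luciferase activity read by One-Glo luminescence after 30 min at room temperature.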

Assay [6] addresses Nuclear receptor subfamily 1 group I member 2 (Homo sapiens) (UniProt O75469). The experiment in a line: CYP3A4 induction through human pregnane X receptor (PXR) by small molecules, qHTS assay (AID 1346984). Further: nearly all actives have a fitted effect of over 40% in size. Further: potency means the concentration at half of the fitted maximal effect. An outline of the steps:
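DPX-2 reporter cells; 24h cpd, 37C; Luciferin-IPA 3uM final x3h; One-Glo 30 min RT; lumi read.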

For assay [7] the target is unchanged. Kind of assay: Human pregnane X receptor (PXR) activation by small molecules, qHTS assay (AID 1346985). Further: nearly all actives have a fitted effect of over 40% in size. Further: potency means the concentration at half of the fitted maximal effect. An outline of the steps: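 DPX-2 cells (HepG2 co-transfected with a PXR response element and a CYP3A4-promoter luciferase construct) were seeded at 2,000 per well, rested 5 hr at 37C, then exposed to DMSO-dissolved compounds for 24 hr. Activation was read as luciferase luminescence.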
On the % scale 0 is the no-effect control and ±100 the full control effect.

Sequence of Nuclear receptor subfamily 1 group I member 2 (Rattus norvegicus) (Q9R1A7 whole entry, looked up): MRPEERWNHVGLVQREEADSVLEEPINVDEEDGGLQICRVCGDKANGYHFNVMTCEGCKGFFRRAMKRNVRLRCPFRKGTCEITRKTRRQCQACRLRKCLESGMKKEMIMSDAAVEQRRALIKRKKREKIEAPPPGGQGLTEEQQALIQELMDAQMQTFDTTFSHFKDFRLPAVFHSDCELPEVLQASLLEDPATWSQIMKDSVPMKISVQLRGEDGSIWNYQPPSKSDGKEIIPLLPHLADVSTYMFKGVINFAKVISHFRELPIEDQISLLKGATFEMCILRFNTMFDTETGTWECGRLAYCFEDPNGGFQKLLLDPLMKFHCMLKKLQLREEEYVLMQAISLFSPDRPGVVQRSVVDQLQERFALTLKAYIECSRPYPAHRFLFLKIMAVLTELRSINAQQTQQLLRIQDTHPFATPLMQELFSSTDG
Sequence of Aryl hydrocarbon receptor (Homo sapiens) (P35869 whole entry, looked up): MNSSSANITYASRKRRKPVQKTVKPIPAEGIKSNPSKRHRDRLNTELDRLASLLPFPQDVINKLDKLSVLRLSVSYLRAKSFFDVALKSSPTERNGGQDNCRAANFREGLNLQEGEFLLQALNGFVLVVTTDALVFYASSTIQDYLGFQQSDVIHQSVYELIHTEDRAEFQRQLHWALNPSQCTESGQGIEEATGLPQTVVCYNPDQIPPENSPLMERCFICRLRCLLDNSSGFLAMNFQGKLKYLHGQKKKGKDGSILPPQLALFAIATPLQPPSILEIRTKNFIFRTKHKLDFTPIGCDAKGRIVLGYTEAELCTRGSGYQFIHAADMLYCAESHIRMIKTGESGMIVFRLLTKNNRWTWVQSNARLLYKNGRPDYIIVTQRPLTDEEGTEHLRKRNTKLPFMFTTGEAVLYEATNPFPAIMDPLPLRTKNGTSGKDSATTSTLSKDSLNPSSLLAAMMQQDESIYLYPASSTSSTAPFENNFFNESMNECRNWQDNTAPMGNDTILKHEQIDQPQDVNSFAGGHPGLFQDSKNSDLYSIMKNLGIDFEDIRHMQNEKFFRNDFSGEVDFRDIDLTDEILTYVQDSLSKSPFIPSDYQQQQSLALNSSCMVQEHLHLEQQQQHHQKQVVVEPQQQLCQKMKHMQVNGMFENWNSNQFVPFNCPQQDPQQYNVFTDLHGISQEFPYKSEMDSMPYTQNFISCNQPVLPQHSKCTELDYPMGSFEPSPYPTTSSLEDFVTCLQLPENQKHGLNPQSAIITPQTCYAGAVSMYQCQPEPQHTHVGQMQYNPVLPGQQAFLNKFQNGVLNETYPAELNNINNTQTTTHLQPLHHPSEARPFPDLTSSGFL

Take `C[C@]12CC[C@@H]3c4ccc(OS(=O)(=O)O)cc4CC[C@H]3[C@@H]1CCC2=O`: the PLD induction in assay [1] is 0.241% [at 7.66 µM].

On to `CC[C@H](C)[C@H]1O[C@]2(CC[C@@H]1C)C[C@@H]1C[C@@H](C/C=C(\C)[C@@H](O[C@H]3C[C@H](OC)[C@@H](O[C@H]4C[C@H](OC)[C@@H](O)[C@H](C)O4)[C@H](C)O3)[C@@H](C)/C=C/C=C3\CO[C@@H]4[C@H](O)C(C)=C[C@@H](C(=O)O1)[C@]34O)O2`, for which the Potency result in assay [2], in assay [3], in assay [4], in assay [1], in assay [6] and in assay [7] was “inactive” in each case. Besides, the max activation in assay [5] was -15.7%.

`CC[C@@]1(O)C(=O)OCc2c1cc1n(c2=O)Cc2cc3c([N+](=O)[O-])cccc3nc2-1`: the Potency entry in assay [1], in assay [6] and in assay [7] was “inactive” in each case. In assay [5], the Potency is 6.31 µM (active).

As for `CCN1C(=O)NC(c2ccccc2)C1=O` (stereo not given), the Potency entry in assay [2], in assay [3], in assay [4], in assay [1], in assay [6] and in assay [7] was “inactive” each time. For the same molecule, the max activation in assay [5] is 7.71%.

As for `CCOC(=O)C1=C(COCCN)NC(C)=C(C(=O)OC)C1c1ccccc1Cl` (stereo not given), the Potency result in assay [2], in assay [3] and in assay [1] was “inactive” each time. For the same molecule, the values for the Potency in assay [4], in assay [6] and in assay [7] were 23.7 µM (active), 8.91 µM (active) and 8.91 µM (active), respectively. Moreover, the max activation in assay [5] was 3.61%.

With `O=C(O)C1CCCN1` (stereo not given), the Potency entry in assay [2], in assay [1], in assay [6] and in assay [7] was “inactive” throughout. For the same molecule, the max activation in assay [5] is -0.193%.

For the molecule `O=C(O)[C@H]1/C(=C/CO)O[C@@H]2CC(=O)N21`, the Potency result in assay [2], in assay [3], in assay [4], in assay [1], in assay [6] and in assay [7] was “inactive” in each case. The max activation in assay [5] is -2.31%.

Take `O=C1NCCN1c1ncc([N+](=O)[O-])s1`: the Potency entry in assay [2], in assay [3], in assay [4], in assay [1], in assay [6] and in assay [7] was “inactive” in each case. For the same molecule, the max activation in assay [5] was -1.52%.

Consider `O=[N+]([O-])c1c(Cl)cccc1-c1c[nH]cc1Cl`, for which the Potency entry in assay [1] is “inactive”. Besides, the max activation in assay [5] was 9.62%. Moreover, the Potency in assay [6] was 11.2 µM (active); in assay [7], 14.1 µM (active).

Consider `COc1ccc(CC2c3cc(OC)c(OC)cc3CC[N+]2(C)CCC(=O)OCCCCCOC(=O)CC[N+]2(C)CCc3cc(OC)c(OC)cc3C2Cc2ccc(OC)c(OC)c2)cc1OC` (stereo not given), for which the Potency result in assay [2], in assay [3], in assay [4], in assay [1], in assay [6] and in assay [7] was “inactive” each time. Further, the max activation in assay [5] was -3.66%.

Turning to `CCCC1C(=O)N2C(N(C)C)=Nc3ccc(C)cc3N2C1=O` (stereo not given), the Potency result in assay [2], in assay [1], in assay [6] and in assay [7] was “inactive” each time. For the same molecule, in assay [5], the max activation was 5.29%.

In the case of `CCCCCCCCCCCCOCCCN`, the Potency result in assay [2], in assay [1], in assay [6] and in assay [7] was “inactive” each time. The max activation in assay [5] was -3.73%.

Consider `OCC(S)CS` (stereo not given), for which the Potency result in assay [2], in assay [3], in assay [4], in assay [1], in assay [6] and in assay [7] was “inactive” in each case. Further, the max activation in assay [5] was -4.08%.

For `CCCCCCCCCCCC(=O)OC[C@@H](O)C1OC[C@H](O)[C@H]1O` (stereo not given in full), the Potency result in assay [2], in assay [3], in assay [4], in assay [1], in assay [6] and in assay [7] was “inactive” each time. For the same molecule, in assay [5], the max activation was -2.81%.

On to `O=C(O)C1=C(CSc2nnnn2CS(=O)(=O)O)CS[C@@H]2[C@H](NC(=O)[C@H](O)c3ccccc3)C(=O)N12`, for which the Potency entry in assay [2], in assay [3], in assay [1], in assay [6] and in assay [7] was “inactive” each time. In assay [5], the max activation is -0.182%.

For the molecule `C=CC[C@@H]1/C=C(\C)C[C@H](C)C[C@H](OC)[C@H]2O[C@@](O)(C(=O)C(=O)N3CCCC[C@H]3C(=O)O[C@H](/C(C)=C/[C@@H]3CC[C@@H](O)[C@H](OC)C3)[C@H](C)[C@@H](O)CC1=O)[C@H](C)C[C@@H]2OC`, the Potency entry in assay [2], in assay [3], in assay [4], in assay [1], in assay [6] and in assay [7] was “inactive” in each case. Besides, in assay [5], the max activation was -13.2%.

In the case of `NC(=S)N=Nc1ccc(NN=C(N)N)cc1`, the Potency is 23.7 µM (active) in assay [2], 11.9 µM (active) in assay [3] and 29.8 µM (active) in assay [4]. Besides, the Potency result in assay [1], in assay [6] and in assay [7] was “inactive” throughout. Further, the max activation in assay [5] is -0.862%.

As to `CC1=C[C@H](O)CC(C)(C)[C@H]1/C=C/C(C)=C/C=C/C(C)=C/C=C/C=C(C)/C=C/C=C(C)/C=C/C1=C(C)C[C@@H](O)CC1(C)C`, the Potency entry in assay [2], in assay [3], in assay [4], in assay [1], in assay [6] and in assay [7] was “inactive” each time. In addition, the max activation in assay [5] is 0.35%.

With `COc1ccc(C(=O)CCC(=O)O)c2ccccc12`, the Potency entry in assay [2], in assay [3], in assay [4], in assay [1], in assay [6] and in assay [7] was “inactive” in each case. Moreover, the max activation in assay [5] was -4.04%.

Take `C=C(NC(=O)C(=C)NC(=O)c1csc(C2=N[C@@H]3c4csc(n4)[C@H]4NC(=O)c5csc(n5)[C@H]([C@](C)(O)[C@@H](C)O)NC(=O)[C@H]5CSC(=N5)C(=CC)NC(=O)C([C@@H](C)O)NC(=O)c5csc(n5)[C@]3(CC2)NC(=O)[C@H](C)NC(=O)C(=C)NC(=O)[C@H](C)NC(=O)C([C@@H](C)CC)NC2C=Cc3c([C@H](C)O)cc(nc3C2O)C(=O)O[C@@H]4C)n1)C(N)=O` (stereo not given in full): the Potency in assay [2] is 11.4 µM (active). The Potency entry in assay [3], in assay [4], in assay [1], in assay [6] and in assay [7] was “inactive” throughout. Besides, the max activation in assay [5] was -3.21%.

As to `O=C1N=C2SCCN2C(=O)C1Cc1ccc(Cl)cc1` (stereo not given), the Potency result in assay [1], in assay [6] and in assay [7] was “inactive” each time. In assay [5], the max activation is -2.07%.

Consider `CC1(O)CCC(C(C)(C)O)CC1` (stereo not given), for which the Potency entry in assay [2], in assay [3], in assay [4], in assay [1], in assay [6] and in assay [7] was “inactive” throughout. The max activation in assay [5] is -1.3%.

As for `Cc1ccccc1`, the Potency result in assay [1] was “inactive”. Besides, the max activation in assay [5] was -3.48%.

For the molecule `N#CC(c1ccc(Cl)cc1)c1c(Cl)cc(-n2ncc(=O)[nH]c2=O)cc1Cl` (stereo not given), the Potency result in assay [2], in assay [3], in assay [4], in assay [1], in assay [6] and in assay [7] was “inactive” throughout. Besides, the max activation in assay [5] was 12.6%.

Consider `CCCCCCCCCCCCCC[n+]1ccc(C)cc1`, for which the Potency entry in assay [1], in assay [6] and in assay [7] was “inactive” throughout. The max activation in assay [5] was -19.6%.
